A word on the inhibition: it is the drop in the measured response relative to a control, in per cent.

For test [1], the target named is High affinity nerve growth factor receptor (Homo sapiens) (UniProt P04629). To be noted: at 1 µM.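 Note: each value is the mean percent inhibition of TRKA.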
Test [2] concerns the target BDNF/NT-3 growth factors receptor (Homo sapiens) (UniProt Q16620). To be noted: at 0.1 µM.
Test [3] has the same target. The conditions noted are these: at 1 µM.
Test [4] addresses NT-3 growth factor receptor (Homo sapiens) (UniProt Q16288). The conditions noted are these: at 0.1 µM.
For test [5] the target is unchanged. To be noted: at 1 µM.
The target of test [6] is T1, Tyrosine-protein kinase TXK (Homo sapiens) (UniProt P42681).
T1 sequence (whole entry): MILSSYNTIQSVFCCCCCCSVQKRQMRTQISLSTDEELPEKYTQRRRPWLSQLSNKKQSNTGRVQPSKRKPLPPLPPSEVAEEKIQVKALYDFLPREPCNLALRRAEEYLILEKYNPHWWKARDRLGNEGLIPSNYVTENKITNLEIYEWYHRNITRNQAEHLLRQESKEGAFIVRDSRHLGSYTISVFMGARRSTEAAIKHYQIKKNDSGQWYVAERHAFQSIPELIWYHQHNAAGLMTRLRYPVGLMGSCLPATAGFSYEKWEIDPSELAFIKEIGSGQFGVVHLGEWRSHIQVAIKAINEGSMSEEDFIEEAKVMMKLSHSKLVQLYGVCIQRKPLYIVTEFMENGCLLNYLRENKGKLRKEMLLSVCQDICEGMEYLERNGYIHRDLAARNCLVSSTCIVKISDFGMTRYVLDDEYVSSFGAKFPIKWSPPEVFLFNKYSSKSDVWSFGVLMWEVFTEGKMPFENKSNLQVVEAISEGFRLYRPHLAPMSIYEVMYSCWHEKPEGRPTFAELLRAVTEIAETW
The conditions noted are these: at 0.1 µM.

Test [7] has as its target T1, Tyrosine-protein kinase TXK (Homo sapiens). The conditions noted are these: at 1 µM.
Test [8] has as its target Non-receptor tyrosine-protein kinase TYK2 (Homo sapiens) (UniProt P29597). To be noted: at 0.1 µM.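 Note: each value is a mean of the inhibition readings.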
Test [9] has as its target T2, Dual specificity protein kinase TTK (Homo sapiens) (UniProt P33981).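 Note: reported figures are mean TTK inhibition at 1 µM.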
T2 sequence (whole entry): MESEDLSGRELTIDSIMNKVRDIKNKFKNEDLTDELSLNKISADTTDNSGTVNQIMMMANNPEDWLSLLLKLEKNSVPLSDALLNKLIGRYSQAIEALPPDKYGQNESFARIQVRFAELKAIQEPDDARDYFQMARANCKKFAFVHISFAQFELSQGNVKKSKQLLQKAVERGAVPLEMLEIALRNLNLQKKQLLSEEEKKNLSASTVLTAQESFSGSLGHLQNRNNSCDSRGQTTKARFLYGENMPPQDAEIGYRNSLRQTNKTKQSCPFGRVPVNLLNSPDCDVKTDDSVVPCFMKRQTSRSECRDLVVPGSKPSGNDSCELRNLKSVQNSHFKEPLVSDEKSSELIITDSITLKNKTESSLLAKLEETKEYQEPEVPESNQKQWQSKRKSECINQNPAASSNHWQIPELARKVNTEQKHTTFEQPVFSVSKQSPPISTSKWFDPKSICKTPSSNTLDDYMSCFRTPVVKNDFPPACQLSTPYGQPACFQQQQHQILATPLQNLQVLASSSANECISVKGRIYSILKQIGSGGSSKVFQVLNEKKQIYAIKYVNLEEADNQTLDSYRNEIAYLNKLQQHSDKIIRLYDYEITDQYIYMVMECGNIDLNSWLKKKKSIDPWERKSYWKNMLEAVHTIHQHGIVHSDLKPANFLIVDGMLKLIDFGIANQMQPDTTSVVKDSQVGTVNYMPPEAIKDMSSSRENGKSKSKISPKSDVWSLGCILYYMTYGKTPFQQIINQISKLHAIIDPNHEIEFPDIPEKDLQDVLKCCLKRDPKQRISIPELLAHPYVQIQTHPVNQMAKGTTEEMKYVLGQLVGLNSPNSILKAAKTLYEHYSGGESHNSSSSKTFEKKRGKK
The conditions noted are these: at 1 µM.

The target of test [10] is T3, Aurora kinase A (Homo sapiens) (UniProt O14965).
T3 sequence (whole entry): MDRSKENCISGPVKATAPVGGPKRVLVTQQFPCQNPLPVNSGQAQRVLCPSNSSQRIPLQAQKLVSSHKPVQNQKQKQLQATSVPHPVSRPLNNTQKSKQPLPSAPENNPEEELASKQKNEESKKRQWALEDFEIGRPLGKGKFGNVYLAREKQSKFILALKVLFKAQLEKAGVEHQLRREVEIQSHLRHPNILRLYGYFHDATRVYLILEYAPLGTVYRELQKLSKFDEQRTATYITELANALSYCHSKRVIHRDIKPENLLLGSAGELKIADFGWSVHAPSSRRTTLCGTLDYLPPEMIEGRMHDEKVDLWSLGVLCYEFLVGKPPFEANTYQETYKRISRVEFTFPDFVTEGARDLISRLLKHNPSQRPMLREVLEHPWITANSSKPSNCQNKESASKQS
The conditions noted are these: at 0.1 µM.

Test [11] concerns the target T3, Aurora kinase A (Homo sapiens). To be noted: at 1 µM.
Test [12] addresses Aurora kinase B (Homo sapiens) (UniProt Q96GD4). The conditions noted are these: at 0.1 µM.
Test [13] shares this target. To be noted: at 1 µM.
The target in test [14] is T4, Aurora kinase C (Homo sapiens) (UniProt Q9UQB9).
T4 sequence (whole entry): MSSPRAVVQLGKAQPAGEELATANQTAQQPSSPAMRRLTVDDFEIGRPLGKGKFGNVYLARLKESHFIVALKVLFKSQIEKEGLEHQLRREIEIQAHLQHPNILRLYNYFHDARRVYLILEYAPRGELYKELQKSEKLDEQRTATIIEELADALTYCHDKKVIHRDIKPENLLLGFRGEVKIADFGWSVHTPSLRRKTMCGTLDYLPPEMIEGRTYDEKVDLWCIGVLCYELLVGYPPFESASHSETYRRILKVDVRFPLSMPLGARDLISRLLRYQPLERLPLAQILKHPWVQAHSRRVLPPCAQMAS
The conditions noted are these: at 0.1 µM.

Test [15] addresses T4, Aurora kinase C (Homo sapiens). The conditions noted are these: at 1 µM.
Test [16] has as its target Serine/threonine-protein kinase 10 (Homo sapiens) (UniProt O94804). The conditions noted are these: at 0.1 µM.
Test [17] shares this target. To be noted: at 1 µM.
For test [18], the target named is T5, Mitogen-activated protein kinase kinase kinase kinase 2 (Homo sapiens) (UniProt Q12851).
T5 sequence (whole entry): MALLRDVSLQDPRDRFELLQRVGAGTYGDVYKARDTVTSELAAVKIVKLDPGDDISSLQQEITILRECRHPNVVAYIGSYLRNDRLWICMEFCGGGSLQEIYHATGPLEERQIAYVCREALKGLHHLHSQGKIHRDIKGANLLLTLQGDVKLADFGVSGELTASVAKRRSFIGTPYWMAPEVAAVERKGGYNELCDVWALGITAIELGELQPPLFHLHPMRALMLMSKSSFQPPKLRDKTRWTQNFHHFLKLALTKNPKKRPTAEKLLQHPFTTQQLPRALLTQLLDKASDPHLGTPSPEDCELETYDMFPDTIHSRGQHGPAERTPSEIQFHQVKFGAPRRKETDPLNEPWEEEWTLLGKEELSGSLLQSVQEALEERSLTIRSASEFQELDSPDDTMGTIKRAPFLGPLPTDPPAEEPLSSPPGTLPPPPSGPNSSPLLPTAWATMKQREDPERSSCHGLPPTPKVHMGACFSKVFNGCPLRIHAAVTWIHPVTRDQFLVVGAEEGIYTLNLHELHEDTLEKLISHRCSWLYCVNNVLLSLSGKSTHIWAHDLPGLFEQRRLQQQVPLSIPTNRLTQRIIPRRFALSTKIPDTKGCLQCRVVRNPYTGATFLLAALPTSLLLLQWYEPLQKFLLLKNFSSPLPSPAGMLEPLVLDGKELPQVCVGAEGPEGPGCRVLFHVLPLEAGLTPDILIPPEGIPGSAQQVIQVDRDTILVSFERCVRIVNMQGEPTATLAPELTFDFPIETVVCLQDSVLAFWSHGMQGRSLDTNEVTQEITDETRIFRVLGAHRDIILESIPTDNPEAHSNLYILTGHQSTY
To be noted: at 0.1 µM.

For test [19], the target named is T5, Mitogen-activated protein kinase kinase kinase kinase 2 (Homo sapiens). The conditions noted are these: at 1 µM.
Test [20] deals with Mitogen-activated protein kinase kinase kinase kinase 4 (Homo sapiens) (UniProt O95819). The conditions noted are these: at 0.1 µM.
Chain of Mitogen-activated protein kinase kinase kinase kinase 4 (Homo sapiens) (O95819 2-1239 limits assumed): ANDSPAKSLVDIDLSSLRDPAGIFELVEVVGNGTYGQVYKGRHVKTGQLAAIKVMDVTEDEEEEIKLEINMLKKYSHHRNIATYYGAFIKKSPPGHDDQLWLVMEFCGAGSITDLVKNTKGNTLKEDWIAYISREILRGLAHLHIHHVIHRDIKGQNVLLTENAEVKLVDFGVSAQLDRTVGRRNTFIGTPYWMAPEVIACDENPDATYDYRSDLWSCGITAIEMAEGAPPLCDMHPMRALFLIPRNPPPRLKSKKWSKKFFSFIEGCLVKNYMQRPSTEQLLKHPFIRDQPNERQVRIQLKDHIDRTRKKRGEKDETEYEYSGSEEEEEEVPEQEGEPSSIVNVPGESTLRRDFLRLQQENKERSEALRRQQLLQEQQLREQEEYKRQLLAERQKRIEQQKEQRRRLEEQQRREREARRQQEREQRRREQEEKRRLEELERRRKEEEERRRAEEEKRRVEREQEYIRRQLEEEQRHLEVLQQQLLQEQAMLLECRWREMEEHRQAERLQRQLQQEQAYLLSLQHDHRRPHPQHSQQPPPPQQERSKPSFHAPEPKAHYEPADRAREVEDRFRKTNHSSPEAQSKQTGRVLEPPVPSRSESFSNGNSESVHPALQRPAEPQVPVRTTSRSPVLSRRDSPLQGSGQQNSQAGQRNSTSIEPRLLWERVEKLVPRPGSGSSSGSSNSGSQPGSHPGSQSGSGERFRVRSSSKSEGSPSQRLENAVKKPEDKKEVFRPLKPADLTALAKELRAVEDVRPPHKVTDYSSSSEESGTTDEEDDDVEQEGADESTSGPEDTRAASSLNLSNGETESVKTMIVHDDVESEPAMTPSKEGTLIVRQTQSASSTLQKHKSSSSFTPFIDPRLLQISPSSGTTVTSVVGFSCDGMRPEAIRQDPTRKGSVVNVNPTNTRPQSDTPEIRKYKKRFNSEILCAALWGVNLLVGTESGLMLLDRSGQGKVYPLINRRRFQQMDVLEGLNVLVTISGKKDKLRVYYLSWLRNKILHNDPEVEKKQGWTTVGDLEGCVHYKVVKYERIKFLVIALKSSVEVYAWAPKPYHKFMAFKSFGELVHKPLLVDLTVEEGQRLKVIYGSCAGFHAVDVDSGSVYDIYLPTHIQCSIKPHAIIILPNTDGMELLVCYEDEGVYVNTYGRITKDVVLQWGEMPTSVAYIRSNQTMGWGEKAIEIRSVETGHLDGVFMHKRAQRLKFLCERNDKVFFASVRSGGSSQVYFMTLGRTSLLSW

Chain of Serine/threonine-protein kinase 10 (Homo sapiens) (O94804 whole entry, looked up): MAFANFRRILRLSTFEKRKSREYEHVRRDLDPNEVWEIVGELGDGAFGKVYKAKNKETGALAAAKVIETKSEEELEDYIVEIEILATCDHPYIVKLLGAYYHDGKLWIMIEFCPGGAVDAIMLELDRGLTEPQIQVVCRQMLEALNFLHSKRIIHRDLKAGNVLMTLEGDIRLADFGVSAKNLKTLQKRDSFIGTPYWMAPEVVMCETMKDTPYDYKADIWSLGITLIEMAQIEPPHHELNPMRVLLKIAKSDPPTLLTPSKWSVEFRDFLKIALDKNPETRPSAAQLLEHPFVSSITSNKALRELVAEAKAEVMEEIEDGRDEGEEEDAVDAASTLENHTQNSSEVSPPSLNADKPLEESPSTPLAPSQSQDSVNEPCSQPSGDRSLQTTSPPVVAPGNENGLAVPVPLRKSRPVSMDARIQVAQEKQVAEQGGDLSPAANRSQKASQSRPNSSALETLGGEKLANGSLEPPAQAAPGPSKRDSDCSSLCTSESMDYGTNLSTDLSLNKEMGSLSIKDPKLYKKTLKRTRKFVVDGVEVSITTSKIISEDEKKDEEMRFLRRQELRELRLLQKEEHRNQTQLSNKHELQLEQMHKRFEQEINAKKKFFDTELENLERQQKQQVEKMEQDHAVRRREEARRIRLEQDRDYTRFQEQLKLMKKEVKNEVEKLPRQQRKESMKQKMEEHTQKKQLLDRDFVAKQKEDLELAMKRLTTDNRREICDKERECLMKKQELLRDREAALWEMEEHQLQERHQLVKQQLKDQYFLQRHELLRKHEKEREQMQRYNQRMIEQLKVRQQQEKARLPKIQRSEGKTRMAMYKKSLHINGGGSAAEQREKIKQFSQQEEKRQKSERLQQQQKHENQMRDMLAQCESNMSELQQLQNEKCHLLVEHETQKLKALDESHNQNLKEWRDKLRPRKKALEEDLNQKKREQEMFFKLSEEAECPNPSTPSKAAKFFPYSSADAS
Chain of BDNF/NT-3 growth factors receptor (Homo sapiens) (Q16620 32-822 limits assumed): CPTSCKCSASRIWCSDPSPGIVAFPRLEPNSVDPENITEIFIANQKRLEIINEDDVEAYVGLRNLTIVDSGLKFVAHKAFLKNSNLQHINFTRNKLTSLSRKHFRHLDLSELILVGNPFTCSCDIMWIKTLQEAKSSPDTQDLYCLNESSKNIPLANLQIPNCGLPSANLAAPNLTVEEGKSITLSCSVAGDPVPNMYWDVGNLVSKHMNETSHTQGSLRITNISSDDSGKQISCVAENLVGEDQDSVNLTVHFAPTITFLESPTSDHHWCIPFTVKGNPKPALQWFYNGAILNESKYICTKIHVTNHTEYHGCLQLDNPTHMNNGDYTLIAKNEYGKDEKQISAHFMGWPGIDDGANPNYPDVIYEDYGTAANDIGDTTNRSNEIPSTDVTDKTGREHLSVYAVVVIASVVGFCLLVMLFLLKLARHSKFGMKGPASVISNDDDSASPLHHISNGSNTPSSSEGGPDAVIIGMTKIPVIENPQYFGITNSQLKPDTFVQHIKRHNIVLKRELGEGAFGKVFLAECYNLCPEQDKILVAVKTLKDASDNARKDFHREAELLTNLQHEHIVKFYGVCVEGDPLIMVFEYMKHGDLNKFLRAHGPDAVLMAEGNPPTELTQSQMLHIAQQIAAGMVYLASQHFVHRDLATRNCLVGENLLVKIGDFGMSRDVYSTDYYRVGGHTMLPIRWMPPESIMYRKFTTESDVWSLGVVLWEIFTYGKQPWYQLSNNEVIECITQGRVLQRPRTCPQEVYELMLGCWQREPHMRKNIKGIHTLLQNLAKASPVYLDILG
Chain of Aurora kinase B (Homo sapiens) (Q96GD4 whole entry): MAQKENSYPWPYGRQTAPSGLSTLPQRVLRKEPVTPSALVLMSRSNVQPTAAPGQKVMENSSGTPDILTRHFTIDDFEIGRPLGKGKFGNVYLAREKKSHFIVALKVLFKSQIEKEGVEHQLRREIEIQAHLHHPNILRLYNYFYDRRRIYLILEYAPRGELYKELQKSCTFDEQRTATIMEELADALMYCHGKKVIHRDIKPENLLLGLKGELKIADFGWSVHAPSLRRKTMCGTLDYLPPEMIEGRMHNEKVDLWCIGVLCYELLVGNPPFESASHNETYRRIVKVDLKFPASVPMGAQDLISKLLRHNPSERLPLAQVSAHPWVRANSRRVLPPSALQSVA
Chain of Non-receptor tyrosine-protein kinase TYK2 (Homo sapiens) (P29597 whole entry): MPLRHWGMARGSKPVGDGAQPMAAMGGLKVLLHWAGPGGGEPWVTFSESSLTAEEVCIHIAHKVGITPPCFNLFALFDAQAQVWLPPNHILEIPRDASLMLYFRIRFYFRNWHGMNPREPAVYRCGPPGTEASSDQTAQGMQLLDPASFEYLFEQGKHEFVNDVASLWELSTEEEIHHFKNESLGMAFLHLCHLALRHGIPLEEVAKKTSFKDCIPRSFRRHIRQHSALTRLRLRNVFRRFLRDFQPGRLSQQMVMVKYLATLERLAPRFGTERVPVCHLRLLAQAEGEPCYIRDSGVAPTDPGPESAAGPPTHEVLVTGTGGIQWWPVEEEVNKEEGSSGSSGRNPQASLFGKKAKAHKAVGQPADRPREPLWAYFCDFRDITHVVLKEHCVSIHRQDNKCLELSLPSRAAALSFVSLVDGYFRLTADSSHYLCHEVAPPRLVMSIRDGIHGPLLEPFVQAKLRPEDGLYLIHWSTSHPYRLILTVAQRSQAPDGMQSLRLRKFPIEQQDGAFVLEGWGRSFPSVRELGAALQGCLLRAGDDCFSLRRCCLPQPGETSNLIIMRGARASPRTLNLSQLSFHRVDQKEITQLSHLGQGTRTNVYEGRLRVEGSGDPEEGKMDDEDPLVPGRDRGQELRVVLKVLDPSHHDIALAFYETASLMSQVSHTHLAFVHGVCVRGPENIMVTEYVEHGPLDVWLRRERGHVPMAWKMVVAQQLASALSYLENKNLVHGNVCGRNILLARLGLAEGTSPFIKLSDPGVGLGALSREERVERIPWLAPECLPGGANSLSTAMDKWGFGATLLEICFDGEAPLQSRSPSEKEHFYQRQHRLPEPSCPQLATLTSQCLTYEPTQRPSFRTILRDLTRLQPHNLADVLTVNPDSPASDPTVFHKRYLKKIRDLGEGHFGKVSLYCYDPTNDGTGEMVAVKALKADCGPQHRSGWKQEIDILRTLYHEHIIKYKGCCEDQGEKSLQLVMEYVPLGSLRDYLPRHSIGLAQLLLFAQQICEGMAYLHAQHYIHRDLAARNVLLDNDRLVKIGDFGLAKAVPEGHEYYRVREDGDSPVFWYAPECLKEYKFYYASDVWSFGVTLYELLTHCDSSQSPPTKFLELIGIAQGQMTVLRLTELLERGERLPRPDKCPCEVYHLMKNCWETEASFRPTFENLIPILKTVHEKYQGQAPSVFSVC

In the case of `Fc1ccc(-c2ncn(C3CCNCC3)c2-c2ccnc(Oc3ccc(F)c(F)c3)n2)cc1`, the inhibition is 3.11% in test [1]; 3.23% in test [2]; 3.93% in test [3]; 2.87% in test [4]; 4.23% in [5]; -5.36% in [6]. Besides, the inhibition was 0.03% in test [7]; -3.58% in test [8]; 14% in test [9]; -0.65% in test [10]; -0.3% in test [11]; -1.34% in [12]. The inhibition is 1.81% in test [13]; -2.62% in [14]; 4.92% in test [15]; 4.63% in test [16]; 8.33% in test [17]; 1.35% in test [18]. Moreover, the inhibition in test [19] was 3.76%; in test [20], 9.16%.

Take `C[C@@H](Oc1cc(-n2cnc3ccc(OCC4CCN(C)CC4)cc32)sc1C(N)=O)c1ccccc1Cl`: the inhibition was 5.94% in test [1]; 3.02% in [2]; 10.1% in [3]; 4.35% in [4]; 10.4% in test [5]; 5.54% in test [6]. The inhibition in [7] was 8.91%; in [8], -2.69%; in test [9], 43.2%; in test [10], 3.84%; in test [11], 6.43%; in test [12], 4.49%. The inhibition is 5.33% in test [13]; -0.3% in test [14]; 3% in test [15]; 63.3% in test [16]; 86.9% in test [17]; 2.59% in test [18]. Besides, the inhibition in test [19] turned out to be 13.9%; in test [20] it was 4.27%.

As to `COc1cc(Nc2ncc3c(C)nc(-c4cccc(C(F)(F)F)c4)n3n2)cc(OC)c1OC`, the inhibition is 7.83% in test [1]; 4.54% in [2]; 16.5% in [3]; 4.76% in test [4]; 11% in [5]; 3.45% in test [6]. Besides, the inhibition in [7] was 16.6%; in test [8] it was -1.61%; in [9], 14.4%; in test [10] it was 2.65%; in test [11], 36.2%; in test [12], 4.06%. Besides, the inhibition in [13] is 14.4%; in [14], 1.2%; in test [15], 11.3%; in [16] it was 6.36%; in test [17], 12.5%; in test [18] it was -0.1%. Moreover, the inhibition in test [19] came out at 7.98%; in test [20] it was 11.3%.

Regarding `CN(C)CCOc1ccc(-c2cc(-c3ccc4c(c3)CCC4=NO)c(-c3ccncc3)o2)cc1`, the inhibition in [1] was -2.77%; in test [2] it was -0.06%; in [3], 1.62%; in test [4] it was 0.94%; in [5], -0.98%; in test [6] it was 0.73%. For the same compound, the inhibition in test [7] is 3.15%; in test [8] it was 0.89%; in test [9] it was 1.15%; in test [10] it was 0.13%; in [11], 0.04%; in test [12] it was -1.06%. Also, the inhibition is 1.93% in test [13]; 0.74% in test [14]; 7.21% in test [15]; 16.8% in test [16]; 62.6% in test [17]; 2.2% in [18]. Also, the figures for the inhibition in test [19] and in [20] were 5.27% and 0.91%, respectively.

These data come from ChEMBL document CHEMBL1961873, “Compounds: GSK PKIS; Assays: Nanosyn kinase panel” (2012).
